Reference: the supplement of paper PMC8728848
This is one part of a sample in which the strongest signals are shown more often than they occur.

B1: RNase 1 (Homo sapiens) (protein)
chain: KESRAKKFQRQHMDSDSSPSSSSTYCNQMMRRRNMTQGRCKPVNTFVHEPLVDVQNVCFQEKVTCKNGQGNCYKSNSSMHITDCRLTNGSRYPNCAYRTSPKERHIIVACEGSPYVPVHFDASVEDST
B2: TbCVNHOb (Tuber borchii) (protein)
chain: GSHIGPYMSFYASSEDVRTIEEGGRTWLVGRARRADGSWQDIKLDLDNIIGNRDGHLTWGEQNFTQSASDIRFNFEGGSNVPVLRAKLRNAAGGEQESDLNLGERLTNNNGDLVFN

Experiments:
Assay in all cases: glycan array binding signal (z-score within array); higher = stronger binding
Details in all cases: glycan notation: IUPAC condensed, linker removed
[1] = molecular target: Fuc(a1-2)Gal(b1-3)GalNAc(b1-3)Gal(a1-4)Gal(b1-4)Glc
In short: (§1)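 The binding signal is a Z-score computed within each array. Data were drawn from 3228 arrays in the Consortium for Functional Glycomics database, restricted to those with a known protein sequence. Scores were averaged over arrays of the same protein sequence at different concentrations or buffers, and over linkers, and negative values can be taken as non-binding.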

[2] = molecular target: Fuc(a1-2)Gal(b1-3)[Fuc(a1-4)]GlcNAc
In short: as §1

Fuc(a1-2)[Gal(a1-3)]Gal = molecular target: Fuc(a1-2)[Gal(a1-3)]Gal
In short: as §1

[3] = molecular target: Fuc(a1-3)[Gal3S(b1-4)]GlcNAc
In short: as §1

Gal(a1-4)Gal(b1-4)Gal = molecular target: Gal(a1-4)Gal(b1-4)Gal
In short: as §1

Gal(a1-4)Gal(b1-4)GalNAc = molecular target: Gal(a1-4)Gal(b1-4)GalNAc
In short: as §1

Gal(a1-4)GlcNAc = molecular target: Gal(a1-4)GlcNAc
In short: as §1

[4] = molecular target: Gal(b1-3)GalNAc(b1-3)Gal(b1-4)Glc
In short: as §1

[5] = molecular target: Gal(b1-4)GalNAc(b1-3)[Fuc(a1-2)]Gal(b1-4)GlcNAc
In short: as §1

[6] = molecular target: GalNAc(b1-3)Gal(a1-4)Gal(b1-4)GlcNAc
In short: as §1

[7] = molecular target: GlcNAc(b1-3)[GlcNAc(b1-4)][GlcNAc(b1-6)]GlcNAc
In short: as §1

[8] = molecular target: GlcNAc(b1-3)[GlcNAc(b1-6)]GlcNAc
In short: as §1

[9] = molecular target: GlcNAc(b1-4)GlcNAc(b1-4)GlcNAc(b1-4)GlcNAc(b1-4)GlcNAc
In short: as §1

[10] = molecular target: Man(a1-2)Man(a1-2)Man(a1-3)[Man(a1-2)Man(a1-6)[Man(a1-3)]Man(a1-6)]Man(b1-4)GlcNAc(b1-4)GlcNAc
In short: as §1

Man(a1-3)[Man(a1-6)]Man = molecular target: Man(a1-3)[Man(a1-6)]Man
In short: as §1

[11] = molecular target: Neu5Ac(a2-3)Gal(b1-3)GlcNAc6S
In short: as §1

[12] = molecular target: Neu5Ac(a2-8)Neu5Ac(a2-8)Neu5Ac(a2-3)[GalNAc(b1-4)]Gal(b1-4)Glc
In short: as §1

[13] = molecular target: Fuc(a1-2)Gal(b1-3)GalNAc(b1-3)Gal(b1-4)Glc
In short: as §1

Fuc(a1-2)Gal(b1-4)Glc = molecular target: Fuc(a1-2)Gal(b1-4)Glc
In short: as §1

[14] = molecular target: Fuc(a1-2)Gal(b1-4)GlcNAc(b1-3)Gal(b1-4)GlcNAc
In short: as §1

Gal(a1-6)Glc = molecular target: Gal(a1-6)Glc
In short: as §1

[15] = molecular target: Gal(b1-3)[Fuc(a1-4)]GlcNAc(b1-3)Gal(b1-4)GlcNAc
In short: as §1

[16] = molecular target: Gal(b1-3)[Neu5Ac(a2-6)]GlcNAc
In short: as §1

[17] = molecular target: Gal(b1-3)[Neu5Ac(a2-6)]GlcNAc(a1-4)Gal(b1-4)Glc
In short: as §1

GalNAc(b1-4)GlcNAc = molecular target: GalNAc(b1-4)GlcNAc
In short: as §1

GlcA(b1-6)Gal = molecular target: GlcA(b1-6)Gal
In short: as §1

GlcNAc(b1-3)Gal = molecular target: GlcNAc(b1-3)Gal
In short: as §1

[18] = molecular target: GlcNAc(b1-4)GlcNAc(b1-4)GlcNAc
In short: as §1

[19] = molecular target: Man(a1-2)Man(a1-2)Man(a1-3)Man
In short: as §1

[20] = molecular target: Man(a1-3)[Man(a1-6)]Man(b1-4)GlcNAc(b1-4)GlcNAc
In short: as §1

Man(b1-4)GlcNAc = molecular target: Man(b1-4)GlcNAc
In short: as §1

Binder	glycan array binding signal (z-score) [1]	glycan array binding signal (z-score) [2]	glycan array binding signal (z-score) (Fuc(a1-2)[Gal(a1-3)]Gal)	glycan array binding signal (z-score) [3]	glycan array binding signal (z-score) (Gal(a1-4)Gal(b1-4)Gal)	glycan array binding signal (z-score) (Gal(a1-4)Gal(b1-4)GalNAc)	glycan array binding signal (z-score) (Gal(a1-4)GlcNAc)	glycan array binding signal (z-score) [4]	glycan array binding signal (z-score) [5]	glycan array binding signal (z-score) [6]	glycan array binding signal (z-score) [7]	glycan array binding signal (z-score) [8]	glycan array binding signal (z-score) [9]	glycan array binding signal (z-score) [10]	glycan array binding signal (z-score) (Man(a1-3)[Man(a1-6)]Man)	glycan array binding signal (z-score) [11]	glycan array binding signal (z-score) [12]	glycan array binding signal (z-score) [13]	glycan array binding signal (z-score) (Fuc(a1-2)Gal(b1-4)Glc)	glycan array binding signal (z-score) [14]	glycan array binding signal (z-score) (Gal(a1-6)Glc)	glycan array binding signal (z-score) [15]	glycan array binding signal (z-score) [16]	glycan array binding signal (z-score) [17]	glycan array binding signal (z-score) (GalNAc(b1-4)GlcNAc)	glycan array binding signal (z-score) (GlcA(b1-6)Gal)	glycan array binding signal (z-score) (GlcNAc(b1-3)Gal)	glycan array binding signal (z-score) [18]	glycan array binding signal (z-score) [19]	glycan array binding signal (z-score) [20]	glycan array binding signal (z-score) (Man(b1-4)GlcNAc)
B1	1.93	-0.174	-0.14	-0.168	7.93	8.87	-0.225	0.641	-0.218	0.455	-0.069	-0.116	-0.028	-0.153	-0.147	-0.204	-0.187														
B2	2.01			-0.469	4.24				-0.367		-0.077			-0.449		-0.045		4.24	0.347	-0.268	0.38	-0.231	-0.484	4.83	-0.366	-0.483	-0.16	-0.364	5.4	-0.197	0.106
